Data taken from PubChem BioAssay.
The source made the active and inactive calls.

Tests used:
[1] = optical density shifts of acrAB sulA E. coli – strain DRC41, OD650, 48 h, E. coli filamentation inducer project, primary screen (AID 1152); conditions: higher = more signal, called active from +8 up or from −8 down;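 note: E. coli MC1000 strain DRC41 lacking acrAB efflux pump and sulA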
[2] = probe aLefty1 binding on compound microarray – biochemical, small-molecule microarray, 635/667 nm fluorescence, primary screen (AID 1153); conditions: higher = more signal;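 note: score merges spot fluorescence with signal-to-noise ratio from the scanned slide images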
[3] = plasmodial surface anion channel blockers, osmotic lysis – cell-based, P. falciparum Indochina, OD700, 1 h, primary screen (AID 1154); conditions: P. falciparum Indochina infected RBC osmotic lysis, higher = more signal, called active from +8 up or from −8 down
[4] = plasmodial surface anion channel blockers, osmotic lysis – cell-based, P. falciparum Indochina, OD700, 2 h, primary screen (AID 1155);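 note: lysis reports solute entry through the parasite surface anion channel PSAC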; conditions: P. falciparum Indochina infected erythrocytes, higher = more signal, called active from +8 up or from −8 down
[5] = changes in parasitized red cell lysis, either direction – P. falciparum Indochina, OD700, 3 h, PSAC antagonist project, primary screen (AID 1156); conditions: P. falciparum-infected erythrocytes, osmotic lysis, higher = more signal, called active from +8 up or from −8 down
[6] = plasmodial surface anion channel blockers, osmotic lysis – cell-based, P. falciparum Indochina, OD700, 18 h, primary screen (AID 1157); conditions: P. falciparum Indochina infected erythrocytes, osmotic lysis OD700, 18 h; higher = more signal, called active from +8 up or from −8 down
[7] = S6 kinase pathway phospho-S6 level changes – cell-based, A549, cytoblot, luminescence, serum-stimulated, primary screen (AID 1158); conditions: 5 h, higher = more signal;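 note: serum-stimulated A549 lung adenocarcinoma cells; signal is phosphorylated S6 detected by cytoblot immunostaining with HRP secondary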
[8] = target: NADPH oxidase 2 (Homo sapiens) (UniProt P04839); assay: compounds shifting NOX2 Amplex Red fluorescence – cell-based, HEK293-NOX2, PMA-stimulated, NOX inhibitor project, primary screen (AID 1159); conditions: 45 min, higher = more signal, called active from +8 up or from −8 down; note: test concentration not given here
Chain of NADPH oxidase 2 (Homo sapiens) (P04839 whole entry, looked up): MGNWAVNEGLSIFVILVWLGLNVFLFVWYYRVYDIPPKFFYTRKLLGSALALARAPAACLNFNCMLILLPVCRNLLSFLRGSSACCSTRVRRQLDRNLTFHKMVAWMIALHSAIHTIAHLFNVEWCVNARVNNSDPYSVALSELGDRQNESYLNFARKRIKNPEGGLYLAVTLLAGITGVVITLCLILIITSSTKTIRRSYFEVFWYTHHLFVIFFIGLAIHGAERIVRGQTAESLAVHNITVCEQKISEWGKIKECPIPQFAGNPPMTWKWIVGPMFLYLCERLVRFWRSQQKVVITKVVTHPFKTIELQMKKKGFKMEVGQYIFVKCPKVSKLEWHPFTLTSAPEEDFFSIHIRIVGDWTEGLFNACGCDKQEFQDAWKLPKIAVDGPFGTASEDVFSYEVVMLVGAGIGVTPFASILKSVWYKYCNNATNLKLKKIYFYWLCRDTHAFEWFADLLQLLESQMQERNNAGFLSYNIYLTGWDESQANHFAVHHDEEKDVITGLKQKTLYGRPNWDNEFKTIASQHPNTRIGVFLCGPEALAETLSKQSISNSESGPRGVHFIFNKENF

[9] = target: NADPH oxidase 4 (Homo sapiens) (UniProt Q9NPH5); assay: compounds shifting NOX4 Amplex Red fluorescence – cell-based, HEK293-NOX4, tetracycline-induced, NOX inhibitor project, primary screen (AID 1160); conditions: HEK293-NOX4, Amplex Red H2O2 fluorescence, 45 min; higher = more signal, called active from +8 up or from −8 down
Chain of NADPH oxidase 4 (Homo sapiens) (Q9NPH5 whole entry, looked up): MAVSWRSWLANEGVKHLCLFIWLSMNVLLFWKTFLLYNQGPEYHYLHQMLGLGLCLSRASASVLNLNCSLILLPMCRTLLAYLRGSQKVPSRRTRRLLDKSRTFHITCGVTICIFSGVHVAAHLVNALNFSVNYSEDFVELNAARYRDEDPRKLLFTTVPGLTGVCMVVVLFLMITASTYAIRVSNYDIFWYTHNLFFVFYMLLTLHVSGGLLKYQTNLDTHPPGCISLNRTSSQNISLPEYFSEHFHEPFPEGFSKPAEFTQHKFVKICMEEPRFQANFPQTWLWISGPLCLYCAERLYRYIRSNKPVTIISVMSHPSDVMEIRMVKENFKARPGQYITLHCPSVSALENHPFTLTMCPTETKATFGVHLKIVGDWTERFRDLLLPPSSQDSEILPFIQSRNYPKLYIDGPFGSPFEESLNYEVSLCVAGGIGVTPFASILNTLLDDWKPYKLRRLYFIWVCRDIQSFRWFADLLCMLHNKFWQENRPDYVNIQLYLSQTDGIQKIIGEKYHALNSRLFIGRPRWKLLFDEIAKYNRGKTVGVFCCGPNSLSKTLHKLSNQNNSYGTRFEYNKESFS

[10] = target: NADPH oxidase 5 (Homo sapiens) (UniProt Q96PH1); assay: compounds shifting NOX5 Amplex Red fluorescence – cell-based, HEK293-NOX5, NOX inhibitor project, primary screen (AID 1161); conditions: HEK293-NOX5, ionomycin, 45 min, higher = more signal
Chain of NADPH oxidase 5 (Homo sapiens) (Q96PH1 whole entry, looked up): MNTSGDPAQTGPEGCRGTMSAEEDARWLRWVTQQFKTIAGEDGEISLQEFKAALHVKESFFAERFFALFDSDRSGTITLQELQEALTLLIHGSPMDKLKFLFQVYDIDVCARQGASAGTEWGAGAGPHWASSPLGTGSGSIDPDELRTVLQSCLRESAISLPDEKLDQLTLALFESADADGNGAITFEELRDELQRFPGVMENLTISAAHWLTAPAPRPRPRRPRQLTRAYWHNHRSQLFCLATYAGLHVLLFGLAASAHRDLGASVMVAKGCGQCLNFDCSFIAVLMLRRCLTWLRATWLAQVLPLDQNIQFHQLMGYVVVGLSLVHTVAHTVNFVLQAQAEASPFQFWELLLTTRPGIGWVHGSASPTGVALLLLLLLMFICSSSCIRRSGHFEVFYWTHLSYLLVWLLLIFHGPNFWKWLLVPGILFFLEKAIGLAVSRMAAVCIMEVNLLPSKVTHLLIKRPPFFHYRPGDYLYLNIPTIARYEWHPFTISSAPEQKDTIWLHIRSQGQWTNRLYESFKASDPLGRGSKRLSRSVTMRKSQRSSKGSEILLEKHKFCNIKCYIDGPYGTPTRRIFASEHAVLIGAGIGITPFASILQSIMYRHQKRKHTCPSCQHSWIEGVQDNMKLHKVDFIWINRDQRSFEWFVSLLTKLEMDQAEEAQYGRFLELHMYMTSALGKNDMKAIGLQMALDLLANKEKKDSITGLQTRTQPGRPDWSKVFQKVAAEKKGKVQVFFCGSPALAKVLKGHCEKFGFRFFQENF

[11] = compound effects on lung adenocarcinoma cell viability – A549, calcein-AM fluorescence, 48 h, basal, profiling panel (AID 1162); conditions: higher = more signal; note: test concentration not given here
[12] = compound effects on differentiated 3T3-L1 adipocyte viability – cell-based, 3T3-L1 adipocytes, calcein-AM fluorescence, 48 h, basal, profiling panel (AID 1163); conditions: 3T3-L1 adipocytes viability, higher = more signal; note: test concentration not given here
[13] = compound effects on hepatocellular carcinoma cell viability – HepG2, calcein-AM fluorescence, 48 h, basal, profiling panel (AID 1164); conditions: higher = more signal; note: test concentration not given here
[14] = compound effects on multiple myeloma cell viability – MM1S, calcein-AM fluorescence, 48 h, basal, profiling panel (AID 1165); conditions: higher = more signal; note: test concentration not given here
[15] = calcein-AM signal in unstimulated myeloma cells – cell-based, calcein-AM fluorescence, 48 h, PK04 Diversity Set, profiling panel (AID 1166); conditions: RPMI8226 myeloma viability, higher = more signal;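 note: cells grown under basal conditions without added stimulus; test concentration not given here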
[16] = JC-1 mitochondrial signal, unstimulated HepG2 cells – cell-based, JC-1 fluorescence, 24 h, 100 nL compound, profiling panel (AID 1167); conditions: HepG2 mitochondrial potential, higher = more signal; note: test concentration not given here
[17] = JC-1 mitochondrial signal, unstimulated adipocytes – cell-based, JC-1 fluorescence, 3T3-L1 adipocytes, 24 h, 100 nL compound, profiling panel (AID 1168); conditions: JC-1 mitochondrial fluorescence, higher = more signal, called active from +8 up or from −8 down; note: test concentration not given here
[18] = JC-1 mitochondrial signal, unstimulated myeloma cells – cell-based, JC-1 fluorescence, RPMI8226, 24 h, 100 nL compound, profiling panel (AID 1169); conditions: JC-1 mitochondrial potential fluorescence, higher = more signal; note: test concentration not given here
[19] = JC-1 mitochondrial signal, unstimulated MM1S myeloma – cell-based, JC-1 fluorescence, 24 h, 100 nL compound, profiling panel (AID 1170); conditions: MM1S mitochondrial potential, higher = more signal; note: test concentration not given here
[20] = resazurin metabolic signal in A549 cells – cell-based, resazurin fluorescence, 24 h, PK04 Diversity Set, profiling panel (AID 1171); conditions: A549 viability, higher = more signal, called active from +8 up or from −8 down; note: test concentration not given here

Row | SMILES | z-score [1] | composite z-score [2] | z-score [3] | z-score [4] | z-score [5] | z-score [6] | z-score [7] | z-score [8] | z-score [9] | z-score [10] | z-score [11] | z-score [12] | z-score [13] | z-score [14] | z-score [15] | z-score [16] | z-score [17] | z-score [18] | z-score [19] | z-score [20]
1 | COC(=O)[C@@H]1CC[C@H](C)[C@@H](c2ccc(Br)cc2)N1C[C@@H](O)CN=[N+]=[N-] | -1.67 (inactive) | -0.147 | 1.87 (inactive) | -0.514 (inactive) | 0.27 (inactive) | -0.956 (inactive) | 1.84 | 0.0777 (inactive) | -1.37 (inactive) | 0.126 | -0.618 | 0.379 | -0.494 | -0.682 | -1.4 | 0.462 | 0.866 (inactive) | 0.65 | -0.553 | 0.0136 (inactive)
2 | CC(CCN1CCCc2nc(C)c(C)cc21)=NO[C@@H](C)c1cn([C@H](CO)Cc2ccccc2)nn1 | 1.15 (inactive) | -0.193 | 0.202 (inactive) | 0.0178 (inactive) | 0.0882 (inactive) | 0.392 (inactive) | 0.137 | -0.588 (inactive) | 0.313 (inactive) | 0.351 | 1.11 | -0.189 | -0.136 | 0.33 | 0.049 | 0.38 | 0.733 (inactive) | -0.0733 | -0.762 | -0.131 (inactive)
3 | CC(C)=NO[C@H](C)c1cn([C@@H]2COC[C@H]2O)nn1 | 0.36 (inactive) | -0.0518 | 0.813 (inactive) | 0.935 (inactive) | 0.627 (inactive) | 0.489 (inactive) | 0.381 | 0.0279 (inactive) | 0.549 (inactive) | 0.595 | 0.874 | -0.573 | 0.818 | 0.0495 | -0.275 | 1.01 | 0.0682 (inactive) | 0.183 | -0.593 | -0.483 (inactive)
4 | CCOC(=O)CCN1C(=O)[C@H]2[C@H]3[C@H](O)[C@H](O)CC(=NNC(=O)OCc4ccc(OC)cc4)[C@H]3CC[C@H]2C1=O | -0.448 (inactive) | -0.0109 | 0.519 (inactive) | -0.0212 (inactive) | 0.0927 (inactive) | 0.0103 (inactive) | -0.528 | 1.67 (inactive) | 0.619 (inactive) | 0.937 | -0.185 | -0.385 | -0.0426 | -0.885 | -0.87 | -0.146 | -0.447 (inactive) | -0.207 | -0.387 | -0.495 (inactive)
5 | CCOC(=O)NN=C1C[C@@H](O)[C@@H](O)[C@@H]2[C@@H]3C(=O)N(C[C@@H]4CCCO4)C(=O)[C@@H]3CC[C@H]12 | 0.138 (inactive) | -0.147 | -0.133 (inactive) | -0.121 (inactive) | -0.497 (inactive) | -0.235 (inactive) | 0.0411 | 0.192 (inactive) | 0.433 (inactive) | -0.468 | -0.0295 | 0.127 | -1.17 | -0.0085 | 0.121 | -0.686 | -0.408 (inactive) | -0.38 | -0.229 | 0.159 (inactive)
6 | O=C1[C@H]2CCn3c(=O)n(Cc4cc5c(cc4Cl)OCO5)c(=O)n3[C@H]2[C@H](O)[C@@H]2O[C@H]12 | 0.709 (inactive) | -0.196 | 0.439 (inactive) | -0.511 (inactive) | -0.277 (inactive) | -0.212 (inactive) | 0.489 | -0.664 (inactive) | 0.135 (inactive) | 0.336 | 0.173 | -0.124 | -0.0111 | -1.72 | -0.518 | 0.039 | -0.275 (inactive) | 0.177 | -0.744 | -0.963 (inactive)
7 | COC(=O)C1=C(C)N(Cc2ccccc2)C2=C3C(=O)OCC[C@@H]3[C@@](O)(C(=O)OC)C(=O)N2[C@@H]1c1ccccc1 | 0.884 (inactive) | -0.286 | 0.121 (inactive) | 0.132 (inactive) | 0.0954 (inactive) | 0.126 (inactive) | 0.0012 | 0.0769 (inactive) | -0.0428 (inactive) | 0.251 | 1.62 | -0.792 | 0.24 | 0.489 | -0.755 | 1.85 | -1.11 (inactive) | -0.391 | -0.91 | 0.56 (inactive)
8 | CCOC(=O)CCN1C(=O)[C@H]2[C@H]3[C@H](O)[C@H](O)CC(=NOCC=C(C)CCC=C(C)C)[C@@H]3CC[C@H]2C1=O | -0.879 (inactive) | -0.193 | 0.0845 (inactive) | 0.278 (inactive) | -0.931 (inactive) | -0.014 (inactive) | 0.233 | -0.737 (inactive) | 0.511 (inactive) | -0.0503 | -0.0606 | -0.218 | -0.124 | 0.232 | -0.0685 | -0.651 | -0.204 (inactive) | -0.225 | -0.251 | -0.23 (inactive)
9 | O=C1C[C@@H](O)[C@@H](O)[C@@H]2[C@@H]3C(=O)N(C4CCCCC4)C(=O)[C@@H]3CC[C@@H]12 | -0.348 (inactive) | -0.395 | 0.733 (inactive) | 0.14 (inactive) | 0.265 (inactive) | -0.0387 (inactive) | -0.604 | -0.0439 (inactive) | 0.468 (inactive) | 0.0192 | 0.112 | 0.0679 | 0.236 | -0.0357 | 0.313 | 0.0325 | -0.907 (inactive) | 0.0121 | -0.377 | -0.732 (inactive)
